# About 7,900 targets were measured; listed, in parts, are those with a hit and a random draw of the rest. About 0.6% of all pairs of compound and target were hits. Values without a mark were called inactive.
# How the values were obtained:
# Experiment in all cases: log2 fold change, soluble protein after heating vs DMSO (PISA); higher = thermal stabilisation; K562 cells, 10 uM, 30 min; active = over 0.2 and 3.5 SD of the protein, either way, in both replicates (recomputed)
# erlotinib = compound: C#Cc1cccc(Nc2ncnc3cc(OCCOC)c(OCCOC)cc23)c1 [erlotinib]
# Method in brief: (§1)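 Values are thermal stability changes relative to control samples and are taken from duplicates. They are stated as log2 fold changes. Before quantification by TMTpro 16plex LC-MS/MS with equalised channel sums, K562 cells at 2×10^6 cells/mL were treated with 10 μM compound for 30 min, heated in aliquots for 3 min across 48°C-58°C, pooled, extracted in PBS with 0.5% NP-40 at 4°C, and centrifuged at 21,000xg for 90 min to give the soluble supernatant.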
# [1] = compound: C/C(=N\NC(=O)C1=CC(=CC=C1)S(=O)(=O)N2CCOCC2)/C3=C(C=CC(=C3)Cl)O
# Method in brief: as §1
# [2] = compound: C1=CC(=C(C=C1Cl)C2=NC3=NC=CN=C3C(=N2)NC4=CC=NC=C4)F
# Method in brief: as §1
# [3] = compound: C1=CC(=CC=C1C2=NC3=C(N2)C=C(C=C3)C(=O)N)OC4=CC=C(C=C4)Cl
# Method in brief: as §1
# [4] = compound: C1=CC2=C(C=CC(=C2)/C=C\3/C(=O)NC(=NCC4=CC=CS4)S3)N=C1
# Method in brief: as §1
# [5] = compound: C1=CC2=NC=CN=C2C=C1/C=C/3\C(=O)NC(=O)S3
# Method in brief: as §1
# [6] = compound: C1=CC=C(C=C1)C2=NC(=C(N2)C3=CC=NC=C3)C4=CC(=C(C=C4)Cl)O
# Method in brief: as §1
# [7] = compound: C1=CC=C2C(=C1)C3=NNC4=CC=CC(=C43)C2=O
# Method in brief: as §1
# [8] = compound: C1CCN(C1)C(=O)NC2=CC=CC(=C2)NC3=NC=C(C(=N3)NCCC4=CN=CN4)Br
# Method in brief: as §1
# [9] = compound: C1CN(CCC1(CC2=CC=C(C=C2)Cl)N)C3=NC=NC4=C3C=CN4
# Method in brief: as §1
# IRAK-1-4 Inhibitor I = compound: C1COCCN1CCN2C3=CC=CC=C3N=C2NC(=O)C4=CC(=CC=C4)[N+](=O)[O-] [IRAK-1-4 Inhibitor I]
# Method in brief: as §1
# ibrutinib = compound: C=CC(=O)N1CCC[C@@H](n2nc(-c3ccc(Oc4ccccc4)cc3)c3c(N)ncnc32)C1 [ibrutinib]
# Method in brief: as §1
# [10] = compound: CC(=O)c1cnc2ccc(-c3cc(Cl)c(O)c(Cl)c3)nc2c1N[C@H]1CC[C@H](CN(C)C)CC1
# Method in brief: as §1
# ralimetinib = compound: CC(C)(C)Cn1c(N)nc2ccc(-c3[nH]c(C(C)(C)C)nc3-c3ccc(F)cc3)nc21 [ralimetinib]
# Method in brief: as §1
# [11] = compound: CC(C)(O)CC(=O)NCCn1ccc2ncnc(Nc3ccc(Oc4cccc(C(F)(F)F)c4)c(Cl)c3)c21
# Method in brief: as §1
# [12] = compound: CC(C)C1=C2N=C(C=C(N2N=C1)NCC3=CC=CC=C3)NCCCCCCN
# Method in brief: as §1
# [13] = compound: CC(C)C[C@@H](C=O)NC(=O)[C@H](CC(C)C)NC(=O)[C@H](CC(C)C)NC(=O)OCc1ccccc1
# Method in brief: as §1
# pinometostat = compound: CC(C)N(C[C@H]1O[C@@H](n2cnc3c(N)ncnc32)[C@H](O)[C@@H]1O)[C@H]1C[C@@H](CCc2nc3cc(C(C)(C)C)ccc3[nH]2)C1 [pinometostat]
# Method in brief: as §1
# [14] = compound: CC1=C(C(CC(=O)N1)C2=CC=C(C=C2)C(F)(F)F)C(=O)NC3=C(C=C4C(=C3)C=NN4)F
# Method in brief: as §1
# [15] = compound: CC1=C(C2=C(C=C1)C(=O)C3=CC=CC=C3N2CCCN)C
# Method in brief: as §1
# Sequence of UniProt Q9NQ29 (Q9NQ29 whole entry, looked up): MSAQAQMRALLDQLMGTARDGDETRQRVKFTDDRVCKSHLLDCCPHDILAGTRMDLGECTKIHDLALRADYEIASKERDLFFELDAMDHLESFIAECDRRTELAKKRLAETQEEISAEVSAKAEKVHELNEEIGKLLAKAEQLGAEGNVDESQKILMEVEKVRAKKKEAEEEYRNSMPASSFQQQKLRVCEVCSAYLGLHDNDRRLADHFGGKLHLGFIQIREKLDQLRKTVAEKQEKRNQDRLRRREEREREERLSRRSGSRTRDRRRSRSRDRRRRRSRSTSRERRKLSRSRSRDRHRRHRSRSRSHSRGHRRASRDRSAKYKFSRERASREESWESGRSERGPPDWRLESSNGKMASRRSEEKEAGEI
# Sequence of UniProt Q13418 (Q13418 whole entry, looked up): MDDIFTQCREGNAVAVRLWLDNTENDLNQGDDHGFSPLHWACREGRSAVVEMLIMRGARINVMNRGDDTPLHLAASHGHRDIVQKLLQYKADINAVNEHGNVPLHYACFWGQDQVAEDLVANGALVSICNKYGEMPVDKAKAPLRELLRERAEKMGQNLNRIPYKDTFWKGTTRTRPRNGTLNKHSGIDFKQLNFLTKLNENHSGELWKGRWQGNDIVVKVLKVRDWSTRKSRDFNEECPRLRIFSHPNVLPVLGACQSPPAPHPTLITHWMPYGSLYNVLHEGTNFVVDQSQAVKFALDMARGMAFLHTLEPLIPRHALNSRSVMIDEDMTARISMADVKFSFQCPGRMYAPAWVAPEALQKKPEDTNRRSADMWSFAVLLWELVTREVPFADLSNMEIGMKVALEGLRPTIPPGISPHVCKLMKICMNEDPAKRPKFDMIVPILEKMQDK
# Sequence of UniProt Q9H1B7 (Q9H1B7 whole entry, looked up): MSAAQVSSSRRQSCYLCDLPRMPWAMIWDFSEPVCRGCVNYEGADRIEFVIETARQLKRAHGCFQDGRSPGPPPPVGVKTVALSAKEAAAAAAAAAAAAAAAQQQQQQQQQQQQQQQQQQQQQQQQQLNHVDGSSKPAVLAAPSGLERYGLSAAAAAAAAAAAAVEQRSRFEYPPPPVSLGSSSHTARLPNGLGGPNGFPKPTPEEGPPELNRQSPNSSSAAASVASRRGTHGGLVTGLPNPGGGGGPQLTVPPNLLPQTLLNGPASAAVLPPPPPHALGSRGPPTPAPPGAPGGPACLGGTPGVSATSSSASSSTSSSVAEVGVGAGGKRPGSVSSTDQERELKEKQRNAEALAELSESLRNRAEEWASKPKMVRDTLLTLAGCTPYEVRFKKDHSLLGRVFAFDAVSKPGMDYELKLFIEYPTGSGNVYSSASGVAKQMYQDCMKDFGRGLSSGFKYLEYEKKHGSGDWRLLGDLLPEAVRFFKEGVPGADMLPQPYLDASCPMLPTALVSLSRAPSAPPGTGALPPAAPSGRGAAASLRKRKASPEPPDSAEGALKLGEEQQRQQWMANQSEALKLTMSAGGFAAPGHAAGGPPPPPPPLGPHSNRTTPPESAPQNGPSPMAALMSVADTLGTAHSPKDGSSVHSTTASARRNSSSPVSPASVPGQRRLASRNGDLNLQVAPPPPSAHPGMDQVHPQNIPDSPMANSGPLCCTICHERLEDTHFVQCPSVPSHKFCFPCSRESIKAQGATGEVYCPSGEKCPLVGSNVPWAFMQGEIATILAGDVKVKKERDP
# Sequence of UniProt Q12905 (Q12905 whole entry, looked up): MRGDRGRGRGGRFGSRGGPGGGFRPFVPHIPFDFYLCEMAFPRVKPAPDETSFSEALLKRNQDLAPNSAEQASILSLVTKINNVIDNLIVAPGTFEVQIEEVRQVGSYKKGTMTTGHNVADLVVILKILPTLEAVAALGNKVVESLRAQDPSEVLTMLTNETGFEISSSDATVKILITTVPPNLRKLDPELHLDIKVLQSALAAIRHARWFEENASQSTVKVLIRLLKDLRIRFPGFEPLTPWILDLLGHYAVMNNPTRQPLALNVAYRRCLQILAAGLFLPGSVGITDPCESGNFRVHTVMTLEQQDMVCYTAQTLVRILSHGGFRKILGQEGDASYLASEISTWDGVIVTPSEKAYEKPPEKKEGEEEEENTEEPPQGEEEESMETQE
# Sequence of UniProt P23276 (P23276 whole entry, looked up): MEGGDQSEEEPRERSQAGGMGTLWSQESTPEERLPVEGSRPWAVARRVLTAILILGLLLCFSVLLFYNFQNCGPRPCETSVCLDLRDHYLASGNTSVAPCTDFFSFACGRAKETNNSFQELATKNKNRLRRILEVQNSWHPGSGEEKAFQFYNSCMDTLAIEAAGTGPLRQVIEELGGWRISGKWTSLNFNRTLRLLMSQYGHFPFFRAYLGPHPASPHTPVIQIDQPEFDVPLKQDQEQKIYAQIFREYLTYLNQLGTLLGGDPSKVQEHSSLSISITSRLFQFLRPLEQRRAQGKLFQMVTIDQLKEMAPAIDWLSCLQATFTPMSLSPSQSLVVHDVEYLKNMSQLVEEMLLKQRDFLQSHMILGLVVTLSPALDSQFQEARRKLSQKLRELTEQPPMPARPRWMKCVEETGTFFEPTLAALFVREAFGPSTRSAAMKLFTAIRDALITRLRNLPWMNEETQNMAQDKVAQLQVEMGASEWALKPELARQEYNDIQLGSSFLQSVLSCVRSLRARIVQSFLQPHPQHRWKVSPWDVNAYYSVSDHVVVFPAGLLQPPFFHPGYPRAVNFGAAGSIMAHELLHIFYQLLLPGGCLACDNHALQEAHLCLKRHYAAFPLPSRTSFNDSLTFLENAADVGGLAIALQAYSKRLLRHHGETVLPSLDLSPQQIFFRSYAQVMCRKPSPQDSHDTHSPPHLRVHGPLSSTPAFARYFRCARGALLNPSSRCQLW
# Sequence of UniProt Q9NWZ3 (Q9NWZ3 whole entry, looked up): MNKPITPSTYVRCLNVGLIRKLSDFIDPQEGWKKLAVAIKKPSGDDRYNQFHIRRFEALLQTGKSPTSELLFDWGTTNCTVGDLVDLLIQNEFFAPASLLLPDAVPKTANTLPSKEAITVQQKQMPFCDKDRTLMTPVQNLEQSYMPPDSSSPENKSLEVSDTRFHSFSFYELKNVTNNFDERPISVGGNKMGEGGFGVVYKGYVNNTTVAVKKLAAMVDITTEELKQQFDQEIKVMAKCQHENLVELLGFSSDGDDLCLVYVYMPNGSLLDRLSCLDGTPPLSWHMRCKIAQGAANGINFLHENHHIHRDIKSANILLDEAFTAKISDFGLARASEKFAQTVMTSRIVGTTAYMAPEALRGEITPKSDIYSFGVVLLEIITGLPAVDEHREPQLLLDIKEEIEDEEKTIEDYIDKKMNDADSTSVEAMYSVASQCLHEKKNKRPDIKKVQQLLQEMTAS
# Sequence of UniProt Q07666 (Q07666 whole entry, looked up): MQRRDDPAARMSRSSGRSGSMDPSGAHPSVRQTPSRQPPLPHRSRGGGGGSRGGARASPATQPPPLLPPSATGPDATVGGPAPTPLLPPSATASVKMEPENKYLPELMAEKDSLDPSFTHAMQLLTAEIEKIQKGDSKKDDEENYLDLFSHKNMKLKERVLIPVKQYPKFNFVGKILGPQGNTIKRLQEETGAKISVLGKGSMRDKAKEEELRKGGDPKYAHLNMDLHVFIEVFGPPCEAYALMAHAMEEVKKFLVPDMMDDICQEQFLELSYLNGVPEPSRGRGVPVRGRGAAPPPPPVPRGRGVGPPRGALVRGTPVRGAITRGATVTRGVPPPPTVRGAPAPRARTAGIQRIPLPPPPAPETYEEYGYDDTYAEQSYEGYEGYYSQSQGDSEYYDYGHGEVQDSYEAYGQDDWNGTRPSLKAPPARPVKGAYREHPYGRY
# Sequence of UniProt Q96PV6 (Q96PV6 whole entry, looked up): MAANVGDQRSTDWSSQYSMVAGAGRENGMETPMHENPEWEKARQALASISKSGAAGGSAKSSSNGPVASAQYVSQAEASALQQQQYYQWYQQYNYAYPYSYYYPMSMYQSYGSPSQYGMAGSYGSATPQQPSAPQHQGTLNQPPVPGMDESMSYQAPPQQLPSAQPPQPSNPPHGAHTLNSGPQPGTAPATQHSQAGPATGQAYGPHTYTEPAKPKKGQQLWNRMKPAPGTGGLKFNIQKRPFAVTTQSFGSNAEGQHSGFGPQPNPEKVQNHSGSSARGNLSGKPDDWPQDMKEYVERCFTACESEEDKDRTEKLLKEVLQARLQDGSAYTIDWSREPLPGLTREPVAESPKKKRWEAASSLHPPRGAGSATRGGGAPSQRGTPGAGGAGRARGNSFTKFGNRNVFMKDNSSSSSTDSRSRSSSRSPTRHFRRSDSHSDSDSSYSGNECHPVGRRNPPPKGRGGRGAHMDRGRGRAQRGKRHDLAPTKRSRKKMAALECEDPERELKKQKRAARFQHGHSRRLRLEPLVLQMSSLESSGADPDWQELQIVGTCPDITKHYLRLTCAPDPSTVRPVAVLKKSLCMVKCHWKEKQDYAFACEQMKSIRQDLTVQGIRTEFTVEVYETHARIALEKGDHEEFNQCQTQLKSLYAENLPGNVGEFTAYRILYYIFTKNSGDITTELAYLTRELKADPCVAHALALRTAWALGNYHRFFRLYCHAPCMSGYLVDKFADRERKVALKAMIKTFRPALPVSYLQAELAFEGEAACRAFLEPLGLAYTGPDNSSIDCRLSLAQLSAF
# Sequence of UniProt Q9H6V9 (Q9H6V9 whole entry, looked up): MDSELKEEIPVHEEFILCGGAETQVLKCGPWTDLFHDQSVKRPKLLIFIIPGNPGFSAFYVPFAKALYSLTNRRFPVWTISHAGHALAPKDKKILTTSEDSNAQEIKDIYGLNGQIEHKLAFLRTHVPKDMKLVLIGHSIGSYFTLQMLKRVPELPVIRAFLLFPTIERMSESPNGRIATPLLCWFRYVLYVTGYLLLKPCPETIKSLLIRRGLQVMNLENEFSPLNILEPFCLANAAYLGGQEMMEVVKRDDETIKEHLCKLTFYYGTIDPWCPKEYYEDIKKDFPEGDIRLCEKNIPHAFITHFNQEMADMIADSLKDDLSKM
Target,log2 fold change (erlotinib),log2 fold change [1],log2 fold change [2],log2 fold change [3],log2 fold change [4],log2 fold change [5],log2 fold change [6],log2 fold change [7],log2 fold change [8],log2 fold change [9],log2 fold change (IRAK-1-4 Inhibitor I),log2 fold change (ibrutinib),log2 fold change [10],log2 fold change (ralimetinib),log2 fold change [11],log2 fold change [12],log2 fold change [13],log2 fold change (pinometostat),log2 fold change [14],log2 fold change [15]
KDM5D isoform 3 (UniProt Q9BY66),-0.036,-0.142,0.067,-0.147,0.121,-0.034,-0.005,0.026,0.035,0.022,-0.042,-0.222,-0.05,-0.083,-0.155,0.036,0.114,-0.047,0.043,-0.103
IRAK4 (UniProt Q9NWZ3),0.041,-0.009,0.068,-0.038,0.059,-0.023,0.011,-0.004,0.069,-0.074,-0.012,0.002,0.196,-0.014,-0.092,-0.252 (active),-0.026,0.065,0.02,-0.002
LUC7L (UniProt Q9NQ29),-0.084,0.043,-0.092,0.114,-0.062,-0.003,-0.105,-0.016,-0.016,-0.035,-0.098,0.027,-0.137,0.009,0.08,-0.007,0.021,0.101,0.083,-0.056
KEL (UniProt P23276),0.011,0.042,0.008,0.13,-0.005,0.147,-0.029,-0.067,-0.013,-0.001,-0.001,0.052,-0.028,-0.011,0.054,0.025,-0.102,-0.02,-0.006,0.041
LIMA1 isoform 4 (UniProt Q9UHB6),-0.015,-0.062,-0.039,0.069,0.038,-0.015,0.022,0.054,0,-0.039,-0.031,0.033,-0.267 (active),0.011,0.114,0.206,-0.03,0.006,0.079,0.049
LARP4 isoform 4 (UniProt Q71RC2),0.015,0.007,-0.123,0.055,0.086,0.002,-0.028,-0.044,-0.004,-0.035,-0.091,0.037,-0.128,0.068,0.046,-0.19,0.059,0.114,0.133,-0.054
LDAH isoform 2 (UniProt Q9H6V9),0.116,0.052,-0.101,-0.041,0.047,0,0.018,0,0.06,-0.006,0.039,0.066,-0.039,0.077,0.464 (active),-0.286 (active),0.019,0,-0.053,0.073
LAMP2 (UniProt P13473),0.035,0,0.088,0.031,0.002,0.101,-0.013,-0.01,-0.013,0.039,0.063,0.042,-0.083,-0.12,-0.007,-0.033,0.004,-0.077,-0.139,0.066
LUZP1 (UniProt Q86V48),-0.094,-0.035,-0.328,-0.01,-0.131,-0.095,-0.091,-0.187,-0.06,-0.297,-0.136,-0.074,0.275,0.08,0.114,0.019,0.139,0.113,0.124,0.079
KHDRBS1 (UniProt Q07666),-0.023,0.042,-0.076,0.029,-0.088,0.046,0.027,0.014,-0.029,-0.084,-0.069,0.038,-0.002,0.016,0.073,-0.039,0.017,-0.052,-0.012,0.621 (active)
LENG8 (UniProt Q96PV6),-0.072,0.133,0.091,0.108,-0.024,-0.037,-0.141,0.096,0.152,-0.229,-0.122,0,-0.173,-0.13,-0.389,-0.646 (active),0.107,-0.071,0.031,0.15
MAP1LC3B2 (UniProt A6NCE7),0.009,0.093,0.038,0,-0.031,0.052,0.016,0.083,-0.002,0.036,-0.002,-0.053,-0.059,-0.026,0.008,-0.087,0.009,-0.008,-0.041,-0.01
IRF2BPL (UniProt Q9H1B7),-0.021,0.023,0.068,0.04,-0.03,0.064,0.089,0.025,-0.041,-0.022,0.031,0.038,0.008,0.013,-0.18,0.076,0.063,-0.206,0.044,0.093
LSR (UniProt Q86X29),0.022,0.022,-0.08,0.002,-0.019,0.019,-0.105,-0.114,-0.038,0.073,0.053,0.006,-0.139,-0.009,0.058,0.093,0.086,-0.046,-0.035,-0.008
ILK (UniProt Q13418),0,-0.119,-0.086,0.016,0.091,0.002,-0.056,-0.056,0.068,0.008,0.029,0.004,-0.029,0.027,-0.081,-0.094,0.128,0.083,-0.005,0.01
ILF2 (UniProt Q12905),-0.098,-0.087,-0.214,0.009,-0.088,0.066,-0.035,-0.011,-0.005,-0.175,-0.095,0.027,0.155,0.131,0.082,0.318,-0.024,0.064,-0.014,0.204

# Reference: the supplement of paper PMC10849652
